Measured values: PubChem BioAssay (EPA / NIEHS)
The source made the active and inactive calls. The calls were made as follows: active = hit-call score of the fitted dose curve at least 0.9, where 1 is the maximum; inactive = score below 0.9.

Tests used:
Details in all cases: primary human B cells with PBMC
[1] = BSK_BT_PBMCCytotoxicity: PBMC Cytotoxicity Assessment in the BioMAP Diversity Plus: BT Assay (AID 2284225);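 also: PBMC viability measured by Alamar Blue dye reduction fluorescence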
Summary of the method: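 Primary human co-culture of B cells and PBMC, pre-dosed 1 h then activated with SEB and TSST-1. Cytotoxicity is taken from Alamar Blue dye reduction, added for 6 h at the end of a 90 h incubation.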

[2] = read-out: Secreted IgG (sIgG), gene 3500; assay: BSK_BT_sIgG: BioMAP Diversity Plus: BT Assay for Secreted IgG (sIgG) Biomarker Activity (AID 2284226)
Summary of the method: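 Human B cell/PBMC co-culture; compound exposure 24 h; sIgG by ELISA; gain-of-signal fit vs DMSO baseline.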

[3] = BSK_BT_Bcell_Proliferation: Viability Assessment in the BioMAP Diversity Plus: BT Assay for B cell Proliferation (AID 2284227)
Summary of the method: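 Using a human primary B cell–PBMC co-culture, the assay measures total protein by sulforhodamine B absorbance as a gauge of proliferation after 72 h. Analysis followed the positive fitting direction with DMSO as baseline.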

[4] = read-out: Interleukin 6 (IL6), IL6 (gene 3569); assay: BSK_BT_xIL6: BioMAP Diversity Plus: BT Assay for Interleukin 6 (IL6) Biomarker Activity (AID 2284228)
Summary of the method: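 Human B cell/PBMC co-culture; secreted IL-6 quantified by Luminex xMAP 24 h after chemical dosing, fitted relative to DMSO. Parallel PBMC viability by Alamar Blue after 1 h pretreatment, 20 ng/mL SEB and TSST-1, 90 h incubation.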

Structure (SMILES)	outcome [1]	AC50 [2]	outcome [3]	outcome [4]	outcome [2]	AC50 [1]	AC50 [3]	AC50 [4]
COP(=S)(OC)Oc1ccc(S(=O)(=O)N(C)C)cc1	inactive	9.48 µM (active)	inactive	inactive	–	–	–	–
COC[C@H](C)N(C(=O)CCl)c1c(C)csc1C	inactive	–	inactive	inactive	inactive	–	–	–
CCOC(=O)/C=C(C)/C=C/C[C@@H](C)CCCC(C)C	–	20 µM (active)	–	–	–	23.7 µM (active)	27 µM (active)	20.8 µM (active)
CCSC(C)CC1CC(=O)C(C(CC)=NOC/C=C/Cl)=C(O)C1 (stereo unspecified)	inactive	–	inactive	inactive	inactive	–	–	–
COP(=S)(OC)Oc1cc(Cl)c(Cl)cc1Cl	inactive	34.3 µM (active)	inactive	inactive	–	–	–	–
NC(=S)Nc1ccccc1	inactive	–	inactive	inactive	inactive	–	–	–
O=Cc1cccc(Oc2ccccc2)c1	inactive	–	inactive	–	inactive	–	–	5.07 µM (active)
CCNc1nc(NC(C)(C)C)nc(SC)n1	inactive	26.7 µM (active)	inactive	inactive	–	–	–	–
COP(=S)(OC)Oc1ccc(Sc2ccc(OP(=S)(OC)OC)cc2)cc1	inactive	28.9 µM (active)	inactive	inactive	–	–	–	–
ClC1=C(Cl)[C@]2(Cl)[C@H]3[C@H]([C@H]4C=C[C@H]3C4)[C@@]1(Cl)C2(Cl)Cl	–	7.53 µM (active)	–	–	–	30.5 µM (active)	36.3 µM (active)	20 µM (active)
COc1cc(OC)nc(NC(=O)NS(=O)(=O)c2ncccc2C(=O)N(C)C)n1	inactive	–	inactive	inactive	inactive	–	–	–
CC1(C)Cc2cccc(O)c2O1	inactive	–	inactive	inactive	inactive	–	–	–
O=C(O)C(F)(F)C(F)(F)C(F)(F)C(F)(F)C(F)(F)C(F)(F)C(F)(F)C(F)(F)C(F)(F)C(F)(F)F	inactive	–	inactive	inactive	inactive	–	–	–
CC(C)CCCCCCOC(=O)c1ccccc1C(=O)OCCCCCCC(C)C	inactive	–	inactive	inactive	inactive	–	–	–
